The supplement of paper PMC12067926

How the values were obtained:
Assay in all cases: relative growth (AUC of 72 h growth curve relative to DMSO control, dAUC) (ratio); higher = more growth (less inhibition), active = hit call of the paper
Details in all cases: 20 µM;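 active = growth AUC significantly below the DMSO wells by Dunnett test; inactive = the rest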
Community 7 = test system: Community 7
Summary of the method: (§1)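 Whole sediment communities and bacterial isolates from Icelandic stream sediments and Silwood Park soil were brought to carrying capacity in Luria–Bertani medium. They were then diluted 1:100 into 96-well plates with each chemical at 20 µM in 1% DMSO, and A600 was recorded every hour for 72 h. The area under each growth curve, integrated by spline, was averaged across three biological replicates. This figure, divided by the mean of the DMSO controls, gives relative growth (dAUC).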

Community 8 = test system: Community 8
Summary of the method: as §1

Community 9 = test system: Community 9
Summary of the method: as §1

[1] = test system: Flavobacterium 1 (Flavobacterium glaciei)
Summary of the method: as §1

[2] = test system: Flavobacterium 2 (Flavobacterium succinicans)
Summary of the method: as §1

[3] = test system: Hymenobacter 1 (Hymenobacter glaciei)
Summary of the method: as §1

[4] = test system: Microbacterium 1 (Microbacterium arborescens)
Summary of the method: as §1

[5] = test system: Neobacillus 1 (Neobacillus soli)
Summary of the method: as §1

[6] = test system: Oryzobacter 1 (Oryzobacter terrae)
Summary of the method: as §1

[7] = test system: Paenibacillus 1 (Paenibacillus castaneae)
Summary of the method: as §1

[8] = test system: Prolinoborus 1 (Prolinoborus fasciculus)
Summary of the method: as §1

[9] = test system: Pseudomonas 1 (Pseudomonas baetica)
Summary of the method: as §1

[10] = test system: Pseudomonas 2 (Pseudomonas vancouverensis)
Summary of the method: as §1

[11] = test system: Pseudomonas 3 (Pseudomonas mandelii)
Summary of the method: as §1

[12] = test system: Pseudomonas 4 (Pseudomonas peli)
Summary of the method: as §1

[13] = test system: Pseudomonas 5 (Pseudomonas baetica)
Summary of the method: as §1

[14] = test system: Pseudomonas 6 (Pseudomonas sp.)
Summary of the method: as §1

[15] = test system: Rhizobium 1 (Rhizobium herbae)
Summary of the method: as §1

[16] = test system: Serratia 1 (Serratia sp. 2015-2462-01)
Summary of the method: as §1

[17] = test system: Sphingomonas 2 (Sphingomonas sp.)
Summary of the method: as §1

Row | SMILES | relative growth (Community 7) | relative growth (Community 8) | relative growth (Community 9) | relative growth [1] | relative growth [2] | relative growth [3] | relative growth [4] | relative growth [5] | relative growth [6] | relative growth [7] | relative growth [8] | relative growth [9] | relative growth [10] | relative growth [11] | relative growth [12] | relative growth [13] | relative growth [14] | relative growth [15] | relative growth [16] | relative growth [17]
1 | CCC(CC)Nc1c([N+](=O)[O-])cc(C)c(C)c1[N+](=O)[O-] | 1.03 (inactive) | 1.02 (inactive) | 0.884 (inactive) | 1.03 (inactive) | 0.957 (inactive) | 0.926 (inactive) | 1.04 (inactive) | 0.918 (inactive) | 1.1 (inactive) | 0.933 (inactive) | 0.939 (inactive) | 1.13 (inactive) | 0.981 (inactive) | 1.03 (inactive) | 0.949 (inactive) | 1.05 (inactive) | 1.04 (inactive) | 0.957 (inactive) | 0.929 (inactive) | 0.998 (inactive)
2 | COc1cc(OC)nc(NC(=O)NS(=O)(=O)c2ncccc2C(=O)N(C)C)n1 | 1.02 (inactive) | 1.07 (inactive) | 1.08 (inactive) | 1.12 (inactive) | 1.08 (inactive) | 1.16 (inactive) | 1.04 (inactive) | 1.1 (inactive) | 0.98 (inactive) | 1.08 (inactive) | 0.999 (inactive) | 0.988 (inactive) | 1 (inactive) | 1.01 (inactive) | 0.993 (inactive) | 0.996 (inactive) | 0.943 (inactive) | 0.992 (inactive) | 1 (inactive) | 1 (inactive)
3 | Cc1cc(C)c(C2=C(OC(=O)CC(C)(C)C)C3(CCCC3)OC2=O)c(C)c1 | 0.932 (inactive) | 1.08 (inactive) | 1.03 (inactive) | 0.346 (active) | 0.981 (inactive) | 0.896 (inactive) | 1.02 (inactive) | 1.01 (inactive) | 1.16 (inactive) | 0.994 (inactive) | 0.977 (inactive) | 1.1 (inactive) | 1.12 (inactive) | 1.09 (inactive) | 1 (inactive) | 1.03 (inactive) | 1.2 (inactive) | 0.937 (inactive) | 1.03 (inactive) | 1.01 (inactive)
4 | CN(C)C(CSS(=O)(=O)O)CSS(=O)(=O)O | 1 (inactive) | 1.02 (inactive) | 0.942 (inactive) | 1.09 (inactive) | 1 (inactive) | 1.07 (inactive) | 1.06 (inactive) | 1 (inactive) | 1.13 (inactive) | 0.935 (inactive) | 0.961 (inactive) | 1.14 (inactive) | 0.994 (inactive) | 1.08 (inactive) | 0.978 (inactive) | 1.04 (inactive) | 1.1 (inactive) | 0.931 (inactive) | 0.953 (inactive) | 0.893 (inactive)
5 | CCCN(CCOc1c(Cl)cc(Cl)cc1Cl)C(=O)n1ccnc1 | 0.969 (inactive) | 1.02 (inactive) | 0.998 (inactive) | 0.335 (active) | 0.935 (inactive) | 0.75 (inactive) | 0.953 (inactive) | 1.05 (inactive) | 0.236 (active) | 0.59 (active) | 0.93 (inactive) | 1.07 (inactive) | 0.984 (inactive) | 1.02 (inactive) | 0.964 (inactive) | 0.997 (inactive) | 1.03 (inactive) | 0.949 (inactive) | 0.985 (inactive) | 0.993 (inactive)
6 | CCCCC(C#N)(Cn1cncn1)c1ccc(Cl)cc1 (stereo not given) | 0.991 (inactive) | 0.904 (inactive) | 0.937 (inactive) | 0.856 (inactive) | 0.885 (inactive) | 0.912 (inactive) | 0.925 (inactive) | 0.942 (inactive) | 1.12 (inactive) | 0.97 (inactive) | 0.947 (inactive) | 0.939 (inactive) | 0.943 (inactive) | 0.993 (inactive) | 0.927 (inactive) | 0.963 (inactive) | 0.907 (inactive) | 0.958 (inactive) | 0.973 (inactive) | 0.96 (inactive)
7 | COP(=S)(OC)SCN1C(=O)c2ccccc2C1=O | 1.04 (inactive) | 1.02 (inactive) | 1.04 (inactive) | 0.982 (inactive) | 0.975 (inactive) | 1.02 (inactive) | 0.992 (inactive) | 1.03 (inactive) | 0.954 (inactive) | 1.06 (inactive) | 1.08 (inactive) | 0.986 (inactive) | 0.981 (inactive) | 0.971 (inactive) | 0.962 (inactive) | 1.03 (inactive) | 1.12 (inactive) | 0.943 (inactive) | 0.972 (inactive) | 1.01 (inactive)
8 | N#Cc1sc2c(=O)c3ccccc3c(=O)c=2sc1C#N | 1.06 (inactive) | 1.06 (inactive) | 1.09 (inactive) | 0.359 (active) | 1.05 (inactive) | 0.709 (inactive) | 0.965 (inactive) | 1 (inactive) | 0.898 (inactive) | 0.928 (inactive) | 1.03 (inactive) | 0.913 (inactive) | 0.929 (inactive) | 0.887 (active) | 1.07 (inactive) | 0.962 (inactive) | 0.885 (inactive) | 1 (inactive) | 0.862 (inactive) | 1.01 (inactive)
9 | CNC(=O)ON=C(C)SC | 0.999 (inactive) | 0.942 (inactive) | 1.04 (inactive) | 1.03 (inactive) | 1.03 (inactive) | 1.07 (inactive) | 0.999 (inactive) | 1.01 (inactive) | 0.947 (inactive) | 1.07 (inactive) | 0.938 (inactive) | 0.876 (inactive) | 0.956 (inactive) | 0.999 (inactive) | 0.946 (inactive) | 1.02 (inactive) | 0.936 (inactive) | 1.06 (inactive) | 0.936 (inactive) | 0.978 (inactive)
10 | O=C1C2(Cl)C3(Cl)C4(Cl)C(Cl)(Cl)C5(Cl)C3(Cl)C1(Cl)C5(Cl)C24Cl (stereo not given) | 1.14 (inactive) | 1.02 (inactive) | 0.875 (inactive) | 0.126 (active) | 0.847 (inactive) | 0.00946 (active) | 1.01 (inactive) | 0.911 (inactive) | 0.00589 (active) | 0.678 (active) | 0.943 (inactive) | 1.01 (inactive) | 0.962 (inactive) | 0.955 (inactive) | 0.934 (inactive) | 1.07 (inactive) | 1.14 (inactive) | 0.292 (active) | 0.909 (inactive) | 0.382 (active)
11 | OC(Cn1cncn1)(c1ccc(F)cc1)c1ccccc1F (stereo not given) | 0.819 (inactive) | 1.04 (inactive) | 1.08 (inactive) | 1.12 (inactive) | 1.07 (inactive) | 1.13 (inactive) | 0.996 (inactive) | 1.08 (inactive) | 1.05 (inactive) | 1.05 (inactive) | 0.985 (inactive) | 0.993 (inactive) | 0.999 (inactive) | 1.03 (inactive) | 1.02 (inactive) | 1 (inactive) | 0.961 (inactive) | 0.971 (inactive) | 0.991 (inactive) | 1.03 (inactive)
12 | CCc1nn(C)c(C(=O)NCc2ccc(Oc3ccc(C)cc3)cc2)c1Cl | 1.02 (inactive) | 1.03 (inactive) | 0.885 (inactive) | 1 (inactive) | 1.04 (inactive) | 0.992 (inactive) | 1.02 (inactive) | 1.05 (inactive) | 0.988 (inactive) | 1 (inactive) | 0.978 (inactive) | 1.08 (inactive) | 1.02 (inactive) | 1.01 (inactive) | 0.987 (inactive) | 1.01 (inactive) | 1.05 (inactive) | 0.941 (inactive) | 1.07 (inactive) | 1.04 (inactive)
13 | COc1cccc(C(=O)NN(C(=O)c2cc(C)cc(C)c2)C(C)(C)C)c1C | 1.12 (inactive) | 1.03 (inactive) | 0.893 (inactive) | 0.818 (inactive) | 0.92 (inactive) | 0.923 (inactive) | 0.977 (inactive) | 0.914 (inactive) | 1.06 (inactive) | 0.926 (inactive) | 0.981 (inactive) | 1.04 (inactive) | 1.01 (inactive) | 1.04 (inactive) | 0.987 (inactive) | 1.05 (inactive) | 1.12 (inactive) | 0.96 (inactive) | 0.934 (inactive) | 0.977 (inactive)
14 | CC1(C)C(C=C(Cl)Cl)C1C(=O)OC(C#N)c1ccc(F)c(Oc2ccccc2)c1 (stereo not given) | 0.868 (inactive) | 1.06 (inactive) | 0.995 (inactive) | 1.02 (inactive) | 0.998 (inactive) | 1.03 (inactive) | 1.04 (inactive) | 0.981 (inactive) | 1.14 (inactive) | 0.826 (inactive) | 1.04 (inactive) | 1.22 (inactive) | 1.02 (inactive) | 1.02 (inactive) | 0.964 (inactive) | 1.03 (inactive) | 1.03 (inactive) | 1.06 (inactive) | 0.994 (inactive) | 1.03 (inactive)
15 | CCC(C)(C)C(=O)OC1=C(c2ccc(Cl)cc2Cl)C(=O)OC12CCCCC2 | 1.13 (inactive) | 0.972 (inactive) | 1.05 (inactive) | 0.794 (inactive) | 1.02 (inactive) | 1.01 (inactive) | 0.978 (inactive) | 1 (inactive) | 1.03 (inactive) | 0.964 (inactive) | 0.952 (inactive) | 1.07 (inactive) | 0.983 (inactive) | 1.04 (inactive) | 1 (inactive) | 1.02 (inactive) | 1.06 (inactive) | 0.97 (inactive) | 0.978 (inactive) | 1 (inactive)
16 | COP(N)(=O)SC (stereo not given) | 1.34 (inactive) | 0.924 (inactive) | 0.575 (active) | 0.117 (active) | 0.952 (inactive) | 1.01 (inactive) | 0.992 (inactive) | 0.856 (inactive) | 1.03 (inactive) | 0.194 (active) | 0.972 (inactive) | 1.04 (inactive) | 0.982 (inactive) | 1.06 (inactive) | 0.995 (inactive) | 1.1 (inactive) | 1.06 (inactive) | 0.973 (inactive) | 0.965 (inactive) | 0.675 (inactive)
